# Records with an inconclusive call do not appear. Unmarked numbers belong to inactive results. The call rests on the fitted dose curve; in most records, active means well fitted activation curve with a large enough effect; inconclusive means small, poorly fitted or top-dose-only effect; inactive means no such curve, though single readings can be large or run the other way.
# Test: qHTS assay for re-activators of p53 using a Luc reporter: Hit Validation with no p53 Expressed; further: 0% is about no effect
# Details: p53-null cells, luciferase reporter counter-screen; series mostly up to 46.1 µM; activity change, positive = activation: at the top concentration
# How it was run: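 Counter-screen of primary hits in a cell line not transfected with p53, in Opti-MEM with 10% FBS; compounds at several concentrations (10 mM stock, 1:5; top 46.1 µM in well), 24 h at 37 deg C, 5% CO2. Luminescence read after 10 min with Amplite reagent.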
row,Compound,"activity change, positive = activation [%]"
1,N#CC(c1ccccc1)C1CCN(Cc2ccccc2)CC1 (centres undefined),71.6
2,O=C(COc1ccccc1[N+](=O)[O-])N/N=C/c1cccc(OC(=O)c2ccc3c(c2)OCO3)c1,-0.202
3,OC1(C2(O)CC(c3ccccc3)ON2)CCCCC1 (centres undefined),33.1
4,COc1ccc(N=C(N)SCc2ccccn2)cc1,12.5
5,CCOC(=O)c1cc(-c2ccccc2)sc1NC(=O)CC,-51.7
6,COc1ccc(-c2cc(C(F)(F)F)nc(-n3ccnc3C)n2)cc1,-11.3
7,Nc1nc(-c2ccc([N+](=O)[O-])cc2)cs1,59.8
8,O=C(CCC1CCCC1)Nc1ccc(Br)cn1,74.3
9,COc1ccc(N2CCN(C(=O)COC(=O)c3ccc(OC(F)F)cc3)CC2)cc1,16.1
10,O=C(Nc1ccc2ccccc2c1)c1ccc(Cl)cc1Cl,-19.5
11,C/C(=N/NC(=S)Nc1ccccc1)c1ccc2c(c1)OCO2,4.43
12,COc1ccc(/C(O)=C2/C(=O)C(=O)N(CCN3CCOCC3)C2c2ccccn2)cc1 (centres undefined),-41.2
13,COCCn1c(C)cc(C(=O)COc2ccc(N(C)S(=O)(=O)c3ccc(C)cc3)cc2)c1C,-1.71
14,COc1ccc(CCNC2CCC(c3ccccc3)CC2)cc1 (centres undefined),-20.8
15,CC(C)CCn1cnc2c(cnn2-c2ccc(F)cc2)c1=O,30
16,O=c1sc(/C=N/Nc2ccccc2)c(Cl)n1Cc1ccccc1,-13.4
17,Cc1ccccc1OCC(=O)Nc1cccc2nsnc12,37.9
18,O=C(/C=C/c1ccc([N+](=O)[O-])s1)N1CCCCC1,156
19,CCOc1ccc2c(c1)C(C)=CC(C)(C)N2S(=O)(=O)c1ccc(NC(C)=O)cc1,-47.8

# Reference: PubChem BioAssay AID624331 (National Center for Advancing Translational Sciences (NCATS), 2012)
